FUS suppressor: rescues growth of FUS-expressing yeast; S. cerevisiae FUS-expressing, growth rescue, OD600, 24 h; Potency, µM (titrated, usually from 76.6 µM), hits mostly activators; 390,000 compounds, 0.24% hits; AID 1347120;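 note: potency is the fitted concentration of half-maximal effect; plate controls were DMSO vehicle for no effect and reference control for full effect; nearly all actives have a fitted effect of over 55% in size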
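Steps: raffinose overnight preculture; dilution to OD 0.005 in 2% galactose minimal medium; compound addition (concentration series); 24hr at 30C, 99% humidity; absorbance read at 600 nm.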
Giardia kill: kills Giardia lamblia; activity change, % at 7.66 µM, hits read low; Giardia lamblia trophozoite viability; 340,000 compounds, 0.15% hits; in the data active = activity change below about -80%; inconclusive = between about -30% and that limit;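 note: parasites exposed to compound for two days anaerobically before the ATP read; % is set by controls: 0 for no effect and ±100 for the full control effect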
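Killing of trophozoites was scored by loss of ATP luminescence after a 48 hrs anaerobic exposure to compounds at 37 deg C, using 100 cells per well.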
ELG1 repair inh: blocks ELG1-dependent DNA repair in HEK293T cells | HEK293T ELG1-luciferase reporter, luminescence, 16 h; DNA damage induced by 5-fluorouridine | Potency, µM (doses to about 46.1 µM), for inactives: top-dose activity change, negative = inhibition, actives largely listed as inhibitors | 330,000 compounds, 2.3% hits; note: potency is the fitted concentration of half-maximal effect; % is set by controls: 0 for no effect and ±100 for the full control effect; nearly all actives have a fitted effect of over 55% in size
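In this reporter screen, reduction of luminescence relative to DMSO vehicle indicated activity. Compounds and 5-fluorouridine were added together to 2,000 cells per well, incubated for 16 hr at 37 °C, then developed with ONE-Glo.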
TRPV1 PAM: human TRPV1 potentiation; 320,000 compounds, 0.02% hits; AID 540277; TRPV1-expressing cells, Fluo-8 calcium influx, capsaicin EC20 potentiation; potentiation, % at 8.33 µM; Q8NER1; in the data active = potentiation above about 80%; inconclusive = between about 30% and that limit; note: 0% is about no effect
Target sequence (Q8NER1 whole entry, looked up): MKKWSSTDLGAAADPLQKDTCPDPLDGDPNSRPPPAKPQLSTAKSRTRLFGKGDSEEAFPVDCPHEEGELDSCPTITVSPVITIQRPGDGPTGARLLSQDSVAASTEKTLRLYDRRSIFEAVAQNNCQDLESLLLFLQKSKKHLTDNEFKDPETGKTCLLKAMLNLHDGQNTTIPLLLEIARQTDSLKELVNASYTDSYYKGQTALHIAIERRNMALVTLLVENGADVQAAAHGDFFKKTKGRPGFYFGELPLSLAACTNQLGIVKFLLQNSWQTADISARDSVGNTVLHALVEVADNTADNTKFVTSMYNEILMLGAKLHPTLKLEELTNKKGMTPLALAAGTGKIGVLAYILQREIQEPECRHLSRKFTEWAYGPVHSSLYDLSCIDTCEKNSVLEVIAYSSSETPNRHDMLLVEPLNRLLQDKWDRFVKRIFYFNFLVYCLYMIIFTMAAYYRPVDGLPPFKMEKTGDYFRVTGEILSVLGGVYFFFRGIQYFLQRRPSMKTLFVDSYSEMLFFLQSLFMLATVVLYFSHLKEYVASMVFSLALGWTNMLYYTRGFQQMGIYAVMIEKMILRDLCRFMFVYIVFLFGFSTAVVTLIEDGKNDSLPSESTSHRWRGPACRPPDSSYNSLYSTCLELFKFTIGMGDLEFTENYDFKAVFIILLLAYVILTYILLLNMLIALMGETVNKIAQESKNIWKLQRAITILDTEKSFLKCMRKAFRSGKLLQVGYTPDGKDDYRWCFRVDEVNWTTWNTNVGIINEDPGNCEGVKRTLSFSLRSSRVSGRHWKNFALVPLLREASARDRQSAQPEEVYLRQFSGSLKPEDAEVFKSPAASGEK
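Cells expressing TRPV1 were dye-loaded with Fluo-8 and read kinetically: 10 s baseline, 3 min after compound (agonist portion), then 2 min after EC20 capsaicin (allosteric enhancer portion). Calcium-bound dye fluorescence at 480/520 nm.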
TRPV1 agonist: agonists of human vanilloid receptor 1 (TRPV1); TRPV1-expressing cells, Fluo-8 calcium influx, agonist mode; Q8NER1; 320,000 compounds, 0.19% hits; activation, % at 8.33 µM; in the data active = activation above about 80%; inconclusive = between about 30% and that limit; note: 0% is about no effect
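Fluo-8 calcium influx in TRPV1-expressing cells, kinetic read (ex 480/em 520 nm). Compound added and read 3 min for agonist activity, followed by capsaicin at EC20 final and 2 min further read for enhancement.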
The depositor's hits bear a star; i = inactive; ? = inconclusive; · = no result shown. This is a sample that favours compounds with a hit; in the whole collection about 2.3% have one here. Unless noted, calls come from the whole dose curve; as a rule, active = well fitted curve in the direction sought with a large enough effect; inconclusive = small, poorly fitted or top-dose-only effect, or another doubt; inactive = no such curve, though single readings can be large; an effect the other way counts as inactive or inconclusive.

SMILES	FUS suppressor	Giardia kill	ELG1 repair inh	TRPV1 PAM	TRPV1 agonist
Cc1ccccc1CNC(=O)C(=O)NCC(c1cccs1)S(=O)(=O)c1ccc(Cl)cc1 (stereo not drawn)	i	·	·	·	·
CCc1ccccc1NC(=O)CN(Cc1ccccc1)S(=O)(=O)c1ccc2nc(C)sc2c1	i	·	·	·	·
O=C(N/N=C\c1ccc(O)c([N+](=O)[O-])c1)C1COc2ccccc2O1 (stereo not drawn)	i	?	-8.9%	5.3	-4.0
CCOC(=O)c1ccc(NC(=O)c2cn(-c3ccccc3)nc2-c2ccncc2)cc1	i	-11.0	18.4µM*	11.5	2.9
Cc1ccccc1NC(=S)NC(=O)/C=C/c1ccco1	8.91µM*	46.6	-6.2%	8.8	-0.7
CCCN(CC(=O)Nc1ccccc1OC)C(=O)c1cc(-c2ccccc2)nn1-c1ccccc1	?	4.0	20.6µM*	0.6	20.2
c1ccc2c(c1)oc1c(Nc3ccc(CN4CCOCC4)cc3)ncnc12	i	-17.1	?	-8.3	84.5*
O=C(Nc1ccc([N+](=O)[O-])cc1)Nc1nc(-c2ccc(Cl)s2)cs1	i	-22.6	10.3µM*	11.2	-7.5
CCOc1ccc(/C=N/NC(=O)c2ccoc2C)cc1OC	i	-12.6	?	7.8	-1.8
COc1ccc2c(c1)[nH]c1c(N3CCSCC3)ncnc12	i	4.2	9.2µM*	-15.4	17.8
CC(=O)N1c2ccc(S(=O)(=O)NCCC(=O)NCc3ccc(Cl)cc3)cc2CC1C (stereo not drawn)	i	-3.0	?	4.5	-0.1
CN(c1ccccc1)S(=O)(=O)c1cccc(C(=O)Nc2ccc3c(c2)CCC3)c1	·	-22.5	14.6µM*	18.2	9.3
CC(C)c1ccc(NC(=O)c2cc(Br)ccc2Br)cc1	i	-7.8	0.0%	-9.7	25.2
CCN(CC)CCCN(C(=O)c1ccco1)c1nc(-c2ccc(C)cc2)cs1	i	30.5	-5.6%	6.3	-0.1
O=C(/C=C/c1ccc(Cl)c(Cl)c1)Nc1cccnc1	i	-6.1	·	·	·
COc1cccc(Nc2nc(NCCO)c3ccccc3n2)c1	i	15.7	16.4µM*	3.1	-2.4
Cn1c(=O)[nH]c(=O)c2c1nc(N1CCCCCC1)n2CCCSc1nc2ccccc2o1	i	-6.0	23.1µM*	-5.0	10.6
CCn1cc2nc(SCC(=O)Nc3ccc(OC)c(Cl)c3)n(Cc3ccc(OC)cc3)c(=O)c2n1	i	·	·	·	·
CCc1sc(Nc2ccc(C)cc2Br)nc1-c1cc2cccc(OC)c2oc1=O	i	·	·	·	·
C=CCN=C1S/C(=C\N(C)C)C(=O)N1S(=O)(=O)c1ccc(C)cc1	i	-5.2	2.06µM*	·	·
Cc1ccc(OCC(=O)Nc2ccc(-c3nc4ccc(C)cc4o3)cc2)cc1	i	-21.3	·	6.8	-0.4
N#Cc1nc(N2CCCC2)nc(N(c2ccccc2)c2ccccc2)n1	·	-2.1	·	·	·
O=S(=O)(Nc1ccc(-c2ccc(N3CCCCCC3)nn2)cc1)c1ccc(C(F)(F)F)cc1	i	·	·	·	·
CCn1c(=O)n(CC)c2cc(N3CCCC3)c(NC(=O)c3cc(Cl)ccc3OC)cc21	i	-18.7	18.3µM*	-9.9	?
C[C@@H]1CC[C@]2(C(=O)O[C@@H]3O[C@H](CO)[C@@H](O)[C@H](O)[C@H]3O)CC[C@]3(C)C(=CCC4[C@@]5(C)C[C@@H](O)[C@H](O)[C@@](C)(C(=O)O[C@@H]6[C@H](O)C[C@@]7(C)C(CC[C@]8(C)C7CC=C7[C@H]9[C@](C(=O)O[C@@H]%10O[C@H](CO)[C@@H](O)[C@H](O)[C@H]%10O)(CC[C@@H](C)[C@@]9(C)O)CC[C@]78C)[C@@]6(CO)C(=O)O)C5CC[C@]43C)[C@@H]2[C@]1(C)O (stereo partly drawn)	12.6µM*	24.3	15.0%	·	·
SMILES	FUS suppressor	Giardia kill	ELG1 repair inh	TRPV1 PAM	TRPV1 agonist
Cc1cccc(NC(=O)CN2C(=O)S/C(=C\c3ccc(O)c([N+](=O)[O-])c3)C2=O)c1	i	?	-13.8%	84.0*	2.7
O=C(/C=C/c1ccc(OCCCF)cc1)Nc1ccnc(-c2cccnc2)n1	i	5.0	7.3µM*	?	9.7
Cc1nc(N2CCC(C)CC2)c2oc3ccccc3c2n1	i	-7.7	20.6µM*	-4.6	22.1
CCOC(=O)N1CCC(NC(=O)c2cc3c(-c4ccc(OC)c(OC)c4)nn(C)c3s2)CC1	i	5.7	7.31µM*	1.1	1.3
CCC(=NCCc1c(C)[nH]c2ccccc12)C1=C(O)CC(c2ccccc2)CC1=O (stereo not drawn)	·	13.4	8.2µM*	12.6	21.0
O=C(CSCc1ccccc1Br)N/N=C/c1ccc(OCC(=O)N2CCCCC2)cc1	·	4.4	25.9µM*	4.9	0.3
CCOC(=O)C1=C(C)NC(C)=C(C(=O)OCC)C1C(=O)OCC(=O)N1c2ccccc2CC1C (stereo not drawn)	i	-21.0	23.1µM*	15.4	0.8
COc1ccccc1C1Nc2c(sc3nc(C)cc(C)c23)C(=O)N1c1ccccc1 (stereo not drawn)	i	·	·	·	·
Cc1onc(-c2ccccc2)c1C(=O)Nc1nnc(CC(C)C)s1	i	26.3	-9.3%	0.9	-0.1
O=c1[nH]c2cc3c(cc2cc1CN(Cc1cccs1)Cc1nnnn1Cc1ccco1)OCCO3	i	-10.6	?	4.1	-0.6
COC[C@H]1CCCN1c1ccc2c(c1)OCCCN(C1CC1)S2(=O)=O	i	·	·	·	·
Cc1cc(CN(C)C(=O)c2cc(COc3ccc4ncccc4c3)on2)on1	i	-0.3	?	-5.6	1.9
Cc1cc(C)n(-c2nc(N(c3ccccc3)c3ccccc3)nc(-n3nc(C)cc3C)n2)n1	i	4.0	25.9µM*	-9.9	?
Cc1ccc(CNC(=O)c2ccc(N3CCC4(CC3)CC(c3cccc(Br)c3)=NO4)c(N)c2)cc1	17.8µM*	-2.8	-17.1%	14.7	-1.1
O=S(=O)(O)c1c(NS(=O)(=O)c2ccccc2)ccc2ccccc12	·	1.0	·	8.2	3.6
C[C@H](CO)N1C[C@H](C)[C@@H](CN(C)S(=O)(=O)c2ccc(F)cc2)Oc2ccc(NC(=O)Nc3ccc(C(F)(F)F)cc3)cc2C1=O	?	14.9	20.6µM*	·	·
Cc1cncc(NCc2cccc(Cl)c2)n1	i	·	·	·	·
COCCCNC(=O)CSc1nc2cc3c(cc2c(=O)n1CCCCCC(=O)NCc1ccc(OC)cc1)OCO3	i	·	·	·	·
Cc1ccc(S(=O)(=O)c2nc(-c3cccc(C)c3)oc2N2CCCCC2)cc1	i	·	·	·	·
Cc1ccc(Cl)cc1N1CCN(C(=O)CN(C2CCCCC2)S(C)(=O)=O)CC1	i	-3.8	18.4µM*	-24.4	-7.1
COC(=O)c1ccccc1-c1ccc(/C=N/NC(=O)c2cc3ccccc3o2)o1	·	8.2	?	22.4	5.2
CCN(CC)S(=O)(=O)c1ccc(N2CCCC2)c(NC(=O)c2nn(C)c(=O)c3ccccc23)c1	?	-8.2	18.3µM*	1.7	6.2
C=CCn1cnc2c(c1=O)c1nc3ccccc3nc1n2/N=C/c1cccc(OC)c1	i	1.1	20.6µM*	-10.7	-1.0
O=C(Nc1cccc(Cl)c1)N1CCC(CN2CCOCC2)CC1	i	·	·	·	·
COc1cc(C#Cc2c(-c3cncn3C)n(C)c3ccc(-c4ccc5[nH]ccc5c4)cc23)cc(OC)c1	?	-9.1	?	0.7	1.8
CN1/C(=C\C(=O)CSc2nnc(NCc3ccccc3)s2)C(C)(C)c2ccccc21	i	14.7	18.4µM*	-0.5	0.0
NC(Cc1ccc(C(F)(F)F)cc1)c1csc(Nc2ccc(S(N)(=O)=O)cc2)n1 (stereo not drawn)	i	·	·	·	·
